Assay outcomes from PubChem.
RAM inhibit: inhibitors of the yeast RAM network, primary screen, dse1pr::URA3 reporter, 5-FOA selection; 190,000 tested, 1.8% active; inhibition, % at 50 µM; S. cerevisiae dse1pr::URA3 reporter, 5-FOA growth OD615, 2 d; analog-sensitive cbk1-as2 kinase mutant strain;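 active = inhibition above a set limit, 3 SD over mean compound inhibition, cut at about 8.4% in these data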;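 also: 0% = DMSO-only wells with no growth and 100% = 10 µM 1-NA-PP1 full growth; inhibition rescues growth on 5-FOA so higher OD means more RAM inhibition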
WT yeast gro inh: growth inhibition of WT strain, primary screen, mitochondrial fusion inhibitor project, WT and mutant strains, chemical genetic. mitochondrial fusion phenotypic screen. inhibition, % at 10 µM. 190,000 tested, 2.1% active; in the data active = inhibition above about 58%; tested in S. cerevisiae
L major viab: Leishmania major promastigote growth inhibition, primary screen. Leishmania major promastigotes, resazurin fluorescence viability. inhibition, % at 10 µM. 200,000 tested, 9% active. AID 1063, 2008; in the data active = inhibition above about 50%;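 also: promastigotes grown with compound for 44 hours at 28 °C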
CHOP inhibitor: inhibitors of CHOP promoter induction, primary screen, cell-based, unfolded protein response, luciferase reporter; AID 2732, 2010; 220,000 tested, 3.8% active; inhibition, % at 10 µM; CHO-K1 CHOP-promoter luciferase, tunicamycin-induced, 15-18 h;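 active = compounds that reduced the stress-induced luciferase reporter signal by more than about 70% of percent inhibition, limit read from the data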;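 also: 0% = tunicamycin plus vehicle and 100% = wells without tunicamycin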
Numbers without * were called inactive; nt = not tested or not shown. This is a sample that favours compounds with a hit; in the whole collection about 13% have one here.

SMILES	RAM inhibit	WT yeast gro inh	L major viab	CHOP inhibitor
O=C(c1cccs1)N(Cc1ccccn1)Cc1ccco1	2.8	18.3	-1.4	-2.6
COc1ccc(N2CCN(C(=O)c3ccc(C)cc3)CC2)c([N+](=O)[O-])c1	-0.7	29.8	54.0*	40.9
CCC(C)(C(=O)Nc1ccccc1C)N(C(=O)CNC(C)=O)c1ccccc1C (stereo unspecified)	3.1	-9.9	-4.2	-3.7
COc1ccc(OC)c(NS(=O)(=O)c2ccc(NC(=O)c3ccc(NS(C)(=O)=O)cc3)cc2)c1	2.3	-1.4	-3.4	-17.4
COc1cc(OC)cc(C(=O)NCC(=O)OCC(=O)C(C)(C)C)c1	0.3	5.3	-5.2	-19.1
O=[N+]([O-])c1cccc(-c2ccc(/C=N/NC(=S)NCc3ccco3)o2)c1	nt	nt	nt	25.6
CCc1sc(-c2c(C#N)c(N)nc3c2CCCCCC3)cc1[N+](=O)[O-]	1.4	-4.0	1.5	76.0*
CC1CCCN(C2=C(Cl)C(=O)N(c3cccc(Cl)c3)C2=O)C1 (stereo unspecified)	10.4*	16.5	23.0	34.9
CC(C)C1Nc2c(O)cc(Cl)c([N+](=O)[O-])c2C2C=CCC21 (stereo unspecified)	5.9	82.7*	-4.5	-3.5
O=C(CN1C(=O)/C(=C/c2ccccc2F)Sc2ccccc21)N1CCN(c2ccccn2)CC1	0.0	2.5	14.9	16.7
C/C(=N/NC(=O)CNc1ccc(C)cc1)c1ccc(Br)s1	3.5	17.3	-1.2	64.9
O=C(Nc1cccc(-c2cn3cccnc3n2)c1)c1ccc(Br)o1	1.2	0.5	100.3*	28.1
COc1cccc(-c2nnc(SCC(=O)Nc3ccc(S(N)(=O)=O)cc3)n2C)c1	4.5	-6.6	0.4	0.6
Cn1c(N2CCN(C(=O)Nc3ccc(F)cc3)CC2)nc2ccccc21	-0.8	3.4	7.5	8.2
COc1ccc(Cn2nc(-c3ccccc3)c(N3CCCCC3)cc2=O)cc1	3.6	71.4*	22.3	74.0*
NC1=NC(=O)/C(=C/c2cn(CCC(=O)O)nc2-c2ccc(Cl)cc2)S1	8.6*	-16.2	-8.4	-5.9
O=C(Cc1ccc(Br)cc1)NNC(=O)Nc1ccc(Cl)cc1	3.8	10.3	72.5*	9.8
COc1ccccc1C(=O)NC(=S)/C=C1/N(C)c2ccccc2C1(C)C	4.7	77.5*	77.7*	73.4*
CCc1n[n+](CC(=O)c2ccccc2)c(N)s1	1.2	8.3	5.0	5.8
Cc1ccc(-c2csc3nc(SCC(N)=O)n(Cc4ccccc4)c(=O)c23)cc1	1.7	35.3	51.5*	-9.9
NC(=O)C1=C[C@@H](c2csc3ccccc23)C[C@@H](OCCCCO)O1	0.4	5.5	5.1	31.0
CCCCCCCCCCCCCCCCn1cc[n+](CC(C)=O)c1	-2.2	97.9	100.3*	11.8
CNC(=S)N(Cc1ccccc1)Cc1cccnc1	nt	nt	nt	-21.2
CCOc1ccc(N2CC(O)=C(c3ccccc3)C2=N)cc1	0.3	-10.4	-3.3	7.7
Fc1cccc(Cc2noc(CN3CCSCC3)n2)c1	1.6	-6.1	-5.1	19.9
SMILES	RAM inhibit	WT yeast gro inh	L major viab	CHOP inhibitor
O=C(Cn1nnc2ccccc2c1=O)NCCc1ccc(F)cc1	1.0	2.8	-4.7	0.8
Cc1ccc(Nc2cc(C)nc(NCc3ccccc3)n2)cc1	0.6	65.5	100.4*	60.5
COc1ccc(S(=O)(=O)N2CCCCCC2)cc1N	1.5	-8.8	-12.8	6.7
CCOC(=O)c1c(C)[nH]c(C(=O)COC(=O)C(C)Oc2ccc(Cl)cc2Cl)c1C (stereo unspecified)	4.7	-0.2	-5.1	74.6*
O=C(CCCN1C(=O)/C(=C\c2cccs2)SC1=S)Nc1ccccn1	2.2	-0.9	8.0	19.8
c1ccc(-c2csc(N3CCOCC3)n2)cc1	-1.5	1.0	2.6	-3.5
Cc1ccc(-n2ncc3c(NCc4ccccc4)ncnc32)cc1	5.3	1.9	-5.7	79.9*
COc1ccc(-c2[nH]ncc2N=Nc2ccccc2)cc1	1.6	-99.6	12.5	73.0*
O=C1OCC2=C1C(c1ccc(F)cc1)c1cc3c(cc1N2)OCCO3 (stereo unspecified)	5.2	-31.1	-0.3	16.2
CC(C)C(=O)Nc1ccc(C(=O)NNC(=S)NC(=O)c2ccccc2[N+](=O)[O-])cc1	0.5	-5.3	-7.0	11.2
CCN1CCN(Cc2ccc(NC(=O)c3ccc(C)c(NC(=O)c4nccnc4N)c3)cc2C(F)(F)F)CC1	nt	nt	nt	79.0*
Cc1c(C(=O)OCCOc2ccc(Br)cc2)sc(=S)n1C	10.7*	-7.1	-5.0	10.9
